Screens deposited in PubChem BioAssay by National Center for Advancing Translational Sciences (NCATS).
Rows were chosen to be rich in hits. Some 2.3% of all compounds tested hit in one or more screens of this group.
Hsp90 Hop PPI – changes Hsp90-Hop TPR2A binding signal, up or down | AlphaScreen TPR2A-His6 binding biotin-Hsp90 C-terminal peptide | Potency, µM (series often up to 57 µM) | actives 0.44% (n = 71,000); active means well fitted curve in either direction with a large enough effect; inconclusive means small, poorly fitted or top-dose-only effect, or another doubt
Pol III holo inh – blocks replication by bacterial DNA polymerase III holoenzyme; reconstituted DNA polymerase III holoenzyme replication, biochemical; AID 603; actives 0.25% (n = 71,000); Potency, µM (highest dose often 57.1 µM)
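Reconstituted *E. coli* holoenzyme (0.35 nM Pol III, 1 nM beta, 154 nM SSB, 2 nM primase) was preincubated with compound for 15 min at RT. Synthesis on 1.4 nM ssM13Gori ran 35 min, then was stopped with PicoGreen/EDTA and read as dsDNA fluorescence.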
TsaE inh – displaces an ADP probe from E. coli YjeE (TsaE). AID 605. purified YjeE enzyme, qHTS inhibition assay. actives 0.05% (n = 71,000). P0AF67. Potency, µM
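Fluorescence polarization of a BODIPY Texas Red–ADP probe (2 uM) bound to purified YjeE (10 uM) was read after 15 min room-temperature incubation with compounds. Loss of polarization marks inhibitors; ADP serves as titrated control.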
BRCT PPI green – inhibitors of human BRCA1 BRCT-phosphoprotein interaction (green fluorophore). BRCA1 BRCT-phosphopeptide binding, green fluorescence polarization. Potency, µM (highest dose often 76.9 µM), actives largely listed as inhibitors. actives 0.05% (n = 75,000)
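Compounds were incubated for 12 min at room temperature with a complex of 100 nM fluorescein-tagged pBACH1 decapeptide and 250 nM His-tagged BRCT protein. Buffer was phosphate pH 7.3 with EDTA, DTT and Tween 20. Disruption of binding lowers the polarization signal.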
Tau filament bind – tau filament binding | P10636 | recombinant tau filaments, thioflavin S fluorescence, 15 h; filaments grown with octadecylsulfate alongside compound | Potency, µM (doses to about 57.1 µM) | actives 2% (n = 71,000) | AID 596;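 further: actives lower thioflavin S fluorescence by blocking filaments or displacing dye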
Target sequence (P10636 whole entry, looked up): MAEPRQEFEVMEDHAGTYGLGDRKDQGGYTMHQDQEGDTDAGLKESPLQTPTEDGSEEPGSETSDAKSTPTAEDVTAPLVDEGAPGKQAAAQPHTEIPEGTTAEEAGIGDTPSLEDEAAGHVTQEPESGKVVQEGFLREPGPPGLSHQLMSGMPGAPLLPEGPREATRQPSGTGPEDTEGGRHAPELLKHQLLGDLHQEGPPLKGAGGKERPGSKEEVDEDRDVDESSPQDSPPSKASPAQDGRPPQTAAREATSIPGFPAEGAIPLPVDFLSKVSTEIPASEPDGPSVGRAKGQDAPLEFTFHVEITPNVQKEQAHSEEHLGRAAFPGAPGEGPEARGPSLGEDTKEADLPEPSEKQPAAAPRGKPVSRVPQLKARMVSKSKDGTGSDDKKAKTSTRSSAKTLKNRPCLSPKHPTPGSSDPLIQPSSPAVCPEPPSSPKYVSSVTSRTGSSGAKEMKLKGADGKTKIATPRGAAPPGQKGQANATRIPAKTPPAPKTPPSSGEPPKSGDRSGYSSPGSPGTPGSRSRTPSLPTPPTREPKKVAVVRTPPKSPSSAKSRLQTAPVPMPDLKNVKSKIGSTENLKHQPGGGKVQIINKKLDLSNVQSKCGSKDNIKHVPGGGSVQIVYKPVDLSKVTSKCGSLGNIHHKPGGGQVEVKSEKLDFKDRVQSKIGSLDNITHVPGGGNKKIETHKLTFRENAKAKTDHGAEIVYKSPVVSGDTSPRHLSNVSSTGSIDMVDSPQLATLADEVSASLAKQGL
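Recombinant tau protein (human, 1 uM final) plus 30 uM ODS in HEPES pH 7.4 with NaCl, DTT and thioflavine S. Compound present from the start; fluorescence at 510 nm after 15 h, 37 C.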
BRCT inh red – disrupts BRCA1 BRCT binding to phosphoprotein, red fluorophore readout. P38398. BRCT-phosphopeptide binding, red fluorescence polarization. Potency, µM (series often up to 76.9 µM), usual class: inhibitors. actives 0.03% (n = 75,000)
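Fluorescence polarization: 100 nM His-tagged BRCA1 BRCT with 100 nM TAMRA-labelled phospho-BACH1 decapeptide, phosphate buffer pH 7.3 with 150 mM NaCl, DTT, 0.01% Tween 20; 12 min RT. Binding inhibition seen as FP decrease.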
Each line names hits and unclear results; the compound was inactive in the other large screens; ! = not confirmed by another sample. Unless noted, the call rests on the fitted dose curve; in most records, active means well fitted curve in the direction sought with a large enough effect; inconclusive means small, poorly fitted or top-dose-only effect, or another doubt; inactive means no such curve, though single readings can be large; an effect the other way counts as inactive or inconclusive.

Cc1ccc2nc(CSc3nnc(-c4ccco4)o3)cc(=O)n2c1	Pol III holo inh 20µM
Cn1ccc2cc3c(cc21)CCN3C(=O)Nc1cccnc1	Tau filament bind 32µM
O=C(O)[C@H]1CN(C/C=C/P(=O)(O)O)CCN1	none (no result: Hsp90 Hop PPI, Pol III holo inh, TsaE inh, Tau filament bind)
COc1ccc(-c2nc3cnc(N4CCNCC4)nc3n(-c3ccc(OC)cc3)c2=O)cc1	none
Nc1nnc(-c2ccccc2)c(-c2ccccc2)n1	none
CCOC(=O)C1CCCN(C(=O)c2cc3nc(-c4cccc(OC)c4)cc(C(F)(F)F)n3n2)C1 (stereo not drawn)	Hsp90 Hop PPI inconclusive
O=C(Nc1nc(-c2ccccc2)cs1)c1cccs1	none
c1ccc(-c2nc3nc4ccccc4nc3n2Cc2ccco2)cc1	Tau filament bind 12.6µM
CSc1ccc2c(c1)N(CC[C@H]1CCCCN1C)c1ccccc1S2	Tau filament bind 3.98µM!
Cc1ccc(/C=N/c2sc3c(c2C#N)CCCCC3)o1	Pol III holo inh inconclusive
O=c1[nH]c2ccc(Cl)cc2c(-c2ccccc2)c1CN1CCOCC1	Tau filament bind 12.6µM
CCOC(=O)c1cnn2c(C(F)(F)F)cc(-c3cn(C)nc3C)nc12	none
CCOC(=O)c1sc(NC(=O)CSc2nnnn2-c2ccc(C)cc2C)nc1C	none
CCN(Cc1cc2ccccc2[nH]c1=O)S(=O)(=O)c1ccccc1	Tau filament bind 12.6µM
NC(N)=N[C@H](CCC(=O)O)C(=O)O	none
CCC(=O)OCC(=O)C1(OC(=O)CC)C(C)CC2C3C(Cl)CC4=CC(=O)C=C[C@@]4(C)C3C(O)C[C@@]21C (stereo partly drawn)	none (no result: Hsp90 Hop PPI, Pol III holo inh, TsaE inh, Tau filament bind)
Cc1cc(N)n2ncc(-c3cccc(Br)c3)c2n1	Tau filament bind 1.58µM
O=C(CSc1nnc(-c2cccs2)n1CC1CCCO1)c1cc2ccccc2o1 (stereo not drawn)	Tau filament bind 16µM
CCOc1cc(-c2cc(-c3ccc(N)cc3)nc(N)c2C#N)ccc1O	Hsp90 Hop PPI inconclusive, Tau filament bind 31.6µM
NC(=O)c1ccccc1N=Cc1ccccn1	none
CCc1cccc2nc3c(c([Si](CC)(CC)CC)c12)Cn1c-3cccc1=O	Hsp90 Hop PPI 25.1µM, Tau filament bind 20µM
COCc1cc(CN2CCCC2)c(O)c2ncccc12	Hsp90 Hop PPI 3.2µM
c1ccc2nc3c(nc2c1)c1ccccc1n3CCN1CCOCC1	Tau filament bind 13µM
Oc1ccc2ccccc2c1Cc1c(O)ccc2ccccc12	Hsp90 Hop PPI inconclusive
C/C(CCC(=O)OC[C@@H]1O[C@H](C#Cc2ccccc2)C=C[C@@H]1Oc1ccc(C)cc1)=N/O[C@@H](C)CN1CCCCc2nc(C)c(C)cc21	none (no result: Hsp90 Hop PPI, Pol III holo inh, TsaE inh, Tau filament bind)
O=C1c2ccccc2C(Nc2ccc3c(c2)OCO3)N1Cc1ccco1 (stereo not drawn)	Hsp90 Hop PPI inconclusive, Tau filament bind 12.6µM
CCCCCCCNS(=O)(=O)c1cccc2c(Cl)cccc12	Hsp90 Hop PPI inconclusive, Tau filament bind 40µM
CC(C)COC(=O)c1cc(-c2ccc(/C=N/n3cnnc3)o2)ccc1Cl	Tau filament bind 25µM
CCOc1ccccc1OCC(=O)Nc1ccc(N2CCCCC2)cc1	Tau filament bind 25.1µM
O=C(O)c1cc2nc3c(c(C(F)(F)F)n2n1)CCc1ccccc1-3	none
O=C(c1cnn2c(C(F)(F)F)cc(-c3ccco3)nc12)N1CCCc2ccccc21	Tau filament bind inconclusive
Cc1cccc(OCC(=O)Nc2ccc(N3CCCC3)cc2)c1C	Hsp90 Hop PPI inconclusive, Tau filament bind inconclusive
Cc1ccc(-c2csc(NC(=O)c3ccno3)n2)cc1	Tau filament bind 31.6µM
COc1ccccc1CN1CC[C@@]2(CCCN(C(=O)c3cccn3C)C2)C1	Hsp90 Hop PPI inconclusive
COCCn1c(=O)c(-c2cn(C)c3ccccc23)nc2cnc(Oc3ccccc3)nc21	Hsp90 Hop PPI 3.16µM
Cc1ccc(OCC(=O)Nc2ccc(N3CCCC3)cc2)cc1C	Hsp90 Hop PPI inconclusive, Tau filament bind 1.58µM
O=C(N/N=C\c1ccccc1O)c1ccccc1O	Hsp90 Hop PPI 10µM, Pol III holo inh inconclusive, Tau filament bind 31.6µM
c1ccc2c(c1)[nH]c1nc(SCCN3CCOCC3)nnc12	none
